Reference: the supplement of paper PMC10849652
About 7,900 targets were measured; listed, in parts, are those with a hit and a random draw of the rest. About 0.6% of all pairs of compound and target were hits. A number with no mark means an inactive call.

Columns and labels:
Test in all cases: log2 fold change, soluble protein after heating vs DMSO (PISA); higher = thermal stabilisation; K562 cells, 10 uM, 30 min; active = over 0.2 and 3.5 SD of the protein, either way, in both replicates (recomputed)
[1] = compound: NC(=O)Nc1cc(-c2cccc(F)c2)sc1C(=O)N[C@H]1CCCNC1
Outline: (§1)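 K562 cells at 2×10^6 cells/mL were exposed to 10 μM compound for 30 min, then aliquots were heated for 3 min across 48°C-58°C, pooled, and extracted in PBS containing 0.5% NP-40 at 4°C. The supernatant after 21,000xg for 90 min was taken as soluble protein and measured by TMTpro 16plex LC-MS/MS with channel sums equalised. Thermal stability is reported relative to control samples, with values from duplicates. Fold changes are given on a log2 scale.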

[2] = compound: NC(=O)c1cnc(N[C@@H]2CCCC[C@@H]2N)nc1Nc1cccc(-n2nccn2)c1
Outline: as §1

[3] = compound: NC1(c2ccc(-c3nc4ccn5c(=O)[nH]nc5c4cc3-c3ccccc3)cc2)CCC1
Outline: as §1

[4] = compound: NCC(=O)Nc1ccc(-n2nc(C(F)(F)F)cc2-c2ccc3c(ccc4ccccc43)c2)cc1
Outline: as §1

entinostat = compound: Nc1ccccc1NC(=O)c1ccc(CNC(=O)OCc2cccnc2)cc1 [entinostat]
Outline: as §1

vorinostat = compound: O=C(CCCCCCC(=O)Nc1ccccc1)NO [vorinostat]
Outline: as §1

citarinostat = compound: O=C(CCCCCCNC(=O)c1cnc(N(c2ccccc2)c2ccccc2Cl)nc1)NO [citarinostat]
Outline: as §1

silmitasertib = compound: O=C(O)c1ccc2c(c1)nc(Nc1cccc(Cl)c1)c1ccncc12 [silmitasertib]
Outline: as §1

[5] = compound: O=C1NC(=O)C(c2cnc3ccccn23)=C1c1cn2c3c(cc(F)cc13)CN(C(=O)N1CCCCC1)CC2
Outline: as §1

[6] = compound: c1cc(OCCN2CCCCC2)cc(-c2n[nH]c3ccc(-c4nnc[nH]4)cc23)c1
Outline: as §1

Chain of UniProt Q9BQI3 (Q9BQI3 whole entry, looked up): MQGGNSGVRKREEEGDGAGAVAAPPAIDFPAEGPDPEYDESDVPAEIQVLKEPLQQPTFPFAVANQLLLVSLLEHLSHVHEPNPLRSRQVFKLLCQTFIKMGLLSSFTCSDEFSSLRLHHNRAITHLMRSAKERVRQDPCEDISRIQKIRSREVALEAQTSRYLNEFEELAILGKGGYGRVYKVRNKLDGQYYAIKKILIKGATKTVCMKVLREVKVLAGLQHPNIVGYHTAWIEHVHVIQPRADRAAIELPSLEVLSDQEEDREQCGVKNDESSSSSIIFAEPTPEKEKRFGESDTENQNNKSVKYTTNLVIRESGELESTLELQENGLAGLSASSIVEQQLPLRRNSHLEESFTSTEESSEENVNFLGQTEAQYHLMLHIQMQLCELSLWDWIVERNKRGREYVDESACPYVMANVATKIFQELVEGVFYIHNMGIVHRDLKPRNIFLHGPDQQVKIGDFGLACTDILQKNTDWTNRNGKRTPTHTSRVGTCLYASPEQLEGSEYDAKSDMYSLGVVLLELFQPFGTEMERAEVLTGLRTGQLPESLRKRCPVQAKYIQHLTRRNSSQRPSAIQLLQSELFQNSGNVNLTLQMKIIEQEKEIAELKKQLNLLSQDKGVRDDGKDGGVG
Chain of UniProt O60888 (O60888 whole entry, looked up): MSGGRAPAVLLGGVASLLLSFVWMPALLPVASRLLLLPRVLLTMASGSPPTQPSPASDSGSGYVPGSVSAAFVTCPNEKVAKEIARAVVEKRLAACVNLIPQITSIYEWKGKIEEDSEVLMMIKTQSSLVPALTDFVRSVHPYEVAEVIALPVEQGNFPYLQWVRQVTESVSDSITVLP
Chain of UniProt Q15075 (Q15075 whole entry, looked up): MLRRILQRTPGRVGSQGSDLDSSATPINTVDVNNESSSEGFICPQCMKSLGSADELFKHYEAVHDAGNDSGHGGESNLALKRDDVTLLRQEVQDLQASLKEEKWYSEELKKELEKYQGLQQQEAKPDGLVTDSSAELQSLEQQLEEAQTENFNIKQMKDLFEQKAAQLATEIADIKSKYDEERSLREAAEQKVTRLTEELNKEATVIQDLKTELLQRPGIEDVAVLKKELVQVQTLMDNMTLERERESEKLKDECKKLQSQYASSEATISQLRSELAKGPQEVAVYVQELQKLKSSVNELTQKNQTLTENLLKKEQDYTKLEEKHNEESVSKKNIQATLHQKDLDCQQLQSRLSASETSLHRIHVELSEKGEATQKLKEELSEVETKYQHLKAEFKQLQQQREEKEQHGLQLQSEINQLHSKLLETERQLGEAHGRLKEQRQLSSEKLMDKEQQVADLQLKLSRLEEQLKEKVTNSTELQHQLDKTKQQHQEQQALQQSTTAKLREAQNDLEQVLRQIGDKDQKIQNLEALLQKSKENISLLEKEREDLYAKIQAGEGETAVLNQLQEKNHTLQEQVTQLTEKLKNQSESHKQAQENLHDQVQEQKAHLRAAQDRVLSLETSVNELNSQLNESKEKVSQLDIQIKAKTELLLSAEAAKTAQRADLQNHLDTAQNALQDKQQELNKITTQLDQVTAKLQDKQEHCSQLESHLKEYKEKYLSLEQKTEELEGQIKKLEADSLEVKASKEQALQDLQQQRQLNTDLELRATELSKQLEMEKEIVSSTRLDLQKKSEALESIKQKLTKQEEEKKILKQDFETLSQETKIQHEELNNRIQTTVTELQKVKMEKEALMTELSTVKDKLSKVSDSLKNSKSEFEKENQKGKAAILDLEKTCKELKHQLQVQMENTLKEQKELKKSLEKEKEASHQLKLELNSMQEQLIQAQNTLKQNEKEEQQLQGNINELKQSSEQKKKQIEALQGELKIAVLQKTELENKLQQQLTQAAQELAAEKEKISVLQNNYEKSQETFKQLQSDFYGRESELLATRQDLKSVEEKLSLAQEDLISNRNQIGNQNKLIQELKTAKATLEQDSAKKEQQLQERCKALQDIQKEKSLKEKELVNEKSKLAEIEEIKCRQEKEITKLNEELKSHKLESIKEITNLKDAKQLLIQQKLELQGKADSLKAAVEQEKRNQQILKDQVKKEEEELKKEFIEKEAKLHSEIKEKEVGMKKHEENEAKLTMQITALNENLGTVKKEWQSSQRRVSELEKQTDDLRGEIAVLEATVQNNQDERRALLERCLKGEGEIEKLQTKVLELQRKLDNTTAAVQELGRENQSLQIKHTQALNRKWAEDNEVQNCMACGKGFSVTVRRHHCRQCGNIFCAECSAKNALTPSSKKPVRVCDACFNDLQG
Chain of UniProt Q96GQ7 (Q96GQ7 whole entry, looked up): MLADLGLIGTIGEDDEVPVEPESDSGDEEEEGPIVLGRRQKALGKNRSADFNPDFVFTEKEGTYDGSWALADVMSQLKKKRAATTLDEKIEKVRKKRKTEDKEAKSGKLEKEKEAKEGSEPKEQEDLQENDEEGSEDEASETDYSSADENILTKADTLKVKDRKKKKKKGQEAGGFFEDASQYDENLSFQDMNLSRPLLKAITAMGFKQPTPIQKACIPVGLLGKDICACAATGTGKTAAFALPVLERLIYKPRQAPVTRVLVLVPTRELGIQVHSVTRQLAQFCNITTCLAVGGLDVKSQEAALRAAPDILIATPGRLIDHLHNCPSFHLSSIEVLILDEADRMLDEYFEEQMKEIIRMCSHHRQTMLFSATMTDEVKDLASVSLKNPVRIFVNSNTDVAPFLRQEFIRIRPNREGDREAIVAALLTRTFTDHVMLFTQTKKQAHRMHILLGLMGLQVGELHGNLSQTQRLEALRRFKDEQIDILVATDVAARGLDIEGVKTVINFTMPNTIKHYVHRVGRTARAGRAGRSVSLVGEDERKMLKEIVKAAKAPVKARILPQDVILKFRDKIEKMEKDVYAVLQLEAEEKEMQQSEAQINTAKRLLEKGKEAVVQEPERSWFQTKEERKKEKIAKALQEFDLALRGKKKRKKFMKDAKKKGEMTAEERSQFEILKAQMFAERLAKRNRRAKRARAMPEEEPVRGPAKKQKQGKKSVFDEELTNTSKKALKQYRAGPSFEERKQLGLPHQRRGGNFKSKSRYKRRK
Chain of UniProt Q0VG06 (Q0VG06 whole entry, looked up): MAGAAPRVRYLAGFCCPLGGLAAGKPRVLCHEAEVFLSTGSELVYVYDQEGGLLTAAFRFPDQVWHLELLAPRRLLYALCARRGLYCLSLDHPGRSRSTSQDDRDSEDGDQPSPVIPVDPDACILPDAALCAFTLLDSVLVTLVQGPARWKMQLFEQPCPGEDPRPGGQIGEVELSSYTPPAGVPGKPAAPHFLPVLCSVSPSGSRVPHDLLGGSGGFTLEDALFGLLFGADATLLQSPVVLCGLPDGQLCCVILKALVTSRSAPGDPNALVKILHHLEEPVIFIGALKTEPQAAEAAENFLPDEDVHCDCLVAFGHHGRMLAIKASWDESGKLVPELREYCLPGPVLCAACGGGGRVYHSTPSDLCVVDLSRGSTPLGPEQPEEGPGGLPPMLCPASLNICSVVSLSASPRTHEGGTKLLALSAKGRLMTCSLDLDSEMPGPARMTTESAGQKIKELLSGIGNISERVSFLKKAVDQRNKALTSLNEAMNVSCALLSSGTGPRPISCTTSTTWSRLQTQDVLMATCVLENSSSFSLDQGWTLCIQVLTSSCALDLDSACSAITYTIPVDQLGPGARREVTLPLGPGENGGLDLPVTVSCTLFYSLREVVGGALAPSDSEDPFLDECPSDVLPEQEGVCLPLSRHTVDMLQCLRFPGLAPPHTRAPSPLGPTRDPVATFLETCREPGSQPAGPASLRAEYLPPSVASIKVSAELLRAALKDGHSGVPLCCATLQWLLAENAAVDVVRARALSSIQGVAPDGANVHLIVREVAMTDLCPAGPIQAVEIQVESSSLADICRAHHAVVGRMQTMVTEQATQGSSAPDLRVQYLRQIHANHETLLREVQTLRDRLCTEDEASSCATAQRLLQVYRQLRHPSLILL
Chain of UniProt P34913 (P34913 whole entry, looked up): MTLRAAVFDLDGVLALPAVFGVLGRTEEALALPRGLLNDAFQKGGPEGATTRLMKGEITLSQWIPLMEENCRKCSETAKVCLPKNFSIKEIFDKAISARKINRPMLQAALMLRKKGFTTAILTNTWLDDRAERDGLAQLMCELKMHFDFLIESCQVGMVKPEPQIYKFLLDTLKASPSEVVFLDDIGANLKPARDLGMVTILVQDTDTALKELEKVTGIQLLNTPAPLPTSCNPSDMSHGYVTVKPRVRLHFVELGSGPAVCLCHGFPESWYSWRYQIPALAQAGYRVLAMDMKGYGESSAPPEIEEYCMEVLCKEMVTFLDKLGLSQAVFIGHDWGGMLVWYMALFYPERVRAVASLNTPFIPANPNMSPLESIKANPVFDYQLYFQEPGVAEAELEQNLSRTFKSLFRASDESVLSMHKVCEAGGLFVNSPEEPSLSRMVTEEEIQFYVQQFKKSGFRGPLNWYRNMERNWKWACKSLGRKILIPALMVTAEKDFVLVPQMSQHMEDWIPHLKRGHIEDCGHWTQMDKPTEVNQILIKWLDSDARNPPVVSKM
Chain of UniProt Q9NXF7 (Q9NXF7 whole entry, looked up): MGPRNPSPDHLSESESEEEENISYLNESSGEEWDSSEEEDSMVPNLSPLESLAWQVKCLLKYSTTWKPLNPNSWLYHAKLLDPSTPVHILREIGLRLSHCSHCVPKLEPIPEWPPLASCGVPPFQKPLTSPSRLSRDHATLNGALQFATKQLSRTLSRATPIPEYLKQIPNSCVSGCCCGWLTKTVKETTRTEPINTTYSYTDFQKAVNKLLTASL
Chain of UniProt Q9UBQ6 (Q9UBQ6 whole entry, looked up): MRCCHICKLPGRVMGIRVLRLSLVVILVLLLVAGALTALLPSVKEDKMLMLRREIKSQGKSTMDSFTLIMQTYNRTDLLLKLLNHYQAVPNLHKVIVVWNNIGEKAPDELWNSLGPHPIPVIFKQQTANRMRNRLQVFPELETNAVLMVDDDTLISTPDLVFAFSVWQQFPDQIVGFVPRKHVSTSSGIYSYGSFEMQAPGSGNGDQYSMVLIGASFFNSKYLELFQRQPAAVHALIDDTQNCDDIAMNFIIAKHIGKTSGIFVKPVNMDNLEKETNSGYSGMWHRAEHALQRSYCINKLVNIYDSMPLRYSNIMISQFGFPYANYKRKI

| Target | log2 fold change [1] | log2 fold change [2] | log2 fold change [3] | log2 fold change [4] | log2 fold change (entinostat) | log2 fold change (vorinostat) | log2 fold change (citarinostat) | log2 fold change (silmitasertib) | log2 fold change [5] | log2 fold change [6] |
| --- | --- | --- | --- | --- | --- | --- | --- | --- | --- | --- |
| ECH1 (UniProt Q13011) | 0 | -0.101 | 0.295 | -0.078 | -0.025 | -0.015 | 0.002 | -0.072 | -0.076 | 0.038 |
| DDX46 (UniProt Q7L014) | -0.185 | -0.087 | -0.178 | -0.197 | 0.095 | 0 | 0.103 | 0.018 | -0.243 | 0.084 |
| DDX27 (UniProt Q96GQ7) | 0.002 | 0.04 | 0.198 | 0.123 | -0.106 | -0.039 | -0.103 | 0.087 | 0.326 | -0.218 |
| EEF1D isoform 2 (UniProt P29692) | -0.02 | -0.06 | -0.034 | -0.105 | 0.018 | -0.02 | 0.017 | 0.108 | -0.001 | -0.067 |
| EFCAB14 (UniProt O75071) | 0.024 | 0.218 | -0.123 | -0.006 | 0.007 | -0.057 | 0.181 | 0.022 | -0.031 | -0.075 |
| DDOST (UniProt P39656) | 0.003 | -0.013 | -0.057 | 0.014 | 0.007 | -0.036 | 0.017 | 0.05 | -0.017 | -0.116 |
| EEA1 (UniProt Q15075) | 0.013 | -0.014 | 0.006 | -0.014 | -0.023 | 0.004 | -0.001 | 0.015 | 0.006 | -0.043 |
| DNTTIP2 (UniProt Q5QJE6) | 0.14 | -0.054 | 0.155 | 0.029 | -0.03 | 0.045 | 0.016 | 0.102 | -0.028 | -0.095 |
| EIF4E isoform 2 (UniProt P06730) | 0.005 | 0.226 | 0.059 | 0.126 | -0.073 | -0.01 | -0.026 | 0.102 | -0.044 | 0.141 |
| DHCR7 (UniProt Q9UBM7) | 0.08 | 0.014 | 0.239 | -0.134 | 0.082 | 0.03 | -0.023 | -0.084 | -0.04 | -0.026 |
| CUTA isoform 2 (UniProt O60888) | -0.022 | 0.153 | 0.013 | 0.063 | 0.019 | -0.005 | 0.113 | -0.031 | -0.132 | -0.046 |
| EXTL2 (UniProt Q9UBQ6) | -0.051 | -0.033 | -0.018 | 0.039 | -0.01 | 0.019 | -0.044 | -0.011 | 0.003 | -0.223 |
| FAAP100 (UniProt Q0VG06) | 0.009 | 0.039 | -0.076 | -0.031 | -0.05 | 0.048 | -0.012 | -0.051 | 0.197 | -0.053 |
| CTSL (UniProt P07711) | 0.082 | -0.045 | -0.123 | 0.039 | -0.074 | -0.053 | -0.018 | 0.027 | -0.079 | -0.011 |
| EPHX2 (UniProt P34913) | -0.148 | -0.05 | -0.016 | -0.015 | 0.045 | 0.113 | 0.025 | 0.003 | -0.025 | -0.037 |
| DPYSL2 (UniProt Q16555) | 0.053 | 0.01 | 0.014 | -0.056 | -0.037 | 0.276 | -0.017 | -0.118 | -0.224 | -0.054 |
| FAM160B1 (UniProt Q5W0V3) | 0.04 | -0.038 | -0.211 (active) | -0.043 | 0.026 | 0.139 | 0.069 | -0.026 | -0.064 | 0 |
| DCAF16 (UniProt Q9NXF7) | -0.122 | -0.109 | -0.09 | -0.036 | 0.02 | 0.004 | 0.07 | 0.082 | -0.09 | -0.041 |
| EIF2S3 (UniProt P41091) | 0.034 | 0.006 | 0.163 | 0.025 | -0.001 | 0 | -0.044 | -0.001 | 0.066 | -0.154 |
| CTSB (UniProt P07858) | -0.013 | -0.043 | -0.283 (active) | 0.005 | -0.047 | 0.016 | -0.015 | 0.002 | -0.067 | -0.07 |
| EMD (UniProt P50402) | -0.012 | -0.064 | -0.068 | -0.041 | -0.031 | -0.017 | -0.076 | 0.054 | -0.084 | -0.141 |
| EEF1AKNMT (UniProt Q8N6R0) | -0.025 | -0.061 | -0.109 | -0.017 | 0.038 | 0.161 | -0.002 | 0.059 | 0.055 | 0.031 |
| DHRS3 (UniProt O75911) | -0.032 | -0.047 | -0.081 | -0.06 | 0.05 | -0.084 | 0.024 | 0.009 | 0.046 | -0.06 |
| FAM50A (UniProt Q14320) | 0.003 | -0.008 | -0.087 | -0.082 | 0.045 | 0.011 | 0.095 | 0.071 | -0.001 | -0.019 |
| DOCK8 (UniProt Q8NF50) | -0.088 | 0.073 | 0.461 | 0.036 | 0.079 | 0.031 | 0.064 | 0.254 | -0.12 | 0.07 |
| DNAJC7 (UniProt Q99615) | -0.067 | -0.029 | -0.204 | -0.071 | 0.05 | 0.043 | 0.071 | 0.001 | -0.03 | -0.001 |
| DNAJC19 (UniProt Q96DA6) | -0.014 | 0.004 | -0.017 | -0.006 | 0.004 | -0.03 | 0.024 | -0.018 | 0.01 | -0.015 |
| DOHH (UniProt Q9BU89) | 0.043 | 0.056 | 0.278 | 0.009 | -0.106 | -0.04 | 0.017 | 0.047 | 0.153 | 0.283 |
| EGR1 (UniProt P18146) | -0.029 | -0.346 | 0.345 | 0.066 | 0.091 | -0.033 |  | 0.085 | -0.109 |  |
| EIF2AK1 (UniProt Q9BQI3) | -0.034 | 0.018 | -0.023 | 0.001 | 0.129 | -0.058 |  | 0 | 0.133 |  |
